# Source: PubChem BioAssay AID1745846 (National Center for Advancing Translational Sciences (NCATS), 2022)
# About 30 (2%) of roughly 1,400 compounds were called active. Another 15% or so got no clear call; they are omitted. What follows is part of a selection rich in actives, with near analogues and random picks from the rest. Values without a mark were called inactive. The call rests on the fitted dose curve; in most records, active means well fitted inhibition curve with a large enough effect; inconclusive means small, poorly fitted or top-dose-only effect; inactive means flat fitted curve, though single readings scatter.
# Experiment: Firefly Luciferase Counterscreen for Inhibitors of ATXN expression
# Details: luminescence; series mostly up to 57.5 µM; activity change, negative = inhibition: at the top concentration
# Source text: University of Utah School of Medicine, Salt Lake City, Utah
# Spinocerebellar ataxia type 2 (SCA2) is a multisystem neurodegenerative disease caused by a dominantly acting mutation leading to expansion of a polyQ domain in the ataxin-2 protein (ATXN2). SCA2 patients develop progressive ataxia and later lose function in other neuronal systems. Prominent parkinsonian signs develop in some patients. Like many neurodegenerative disorders, no symptomatic or disease-modifying treatments are known.
# The primary objective of the proposed research is to identify compounds inhibiting ATXN2 expression and to test them for efficacy in SCA2 mouse models. We have developed a cell-based assay paired with an in vivo mouse model using identical luciferase expression constructs. This approach takes advantage of an ATXN2-luciferase transgene, with the luciferase gene flanked by the upstream and downstream portions of the ATXN2 gene. Here we describe a 5-7 dose quantitative high thoroughput screen (qHTS) for compounds lowering ATXN2 expression. We screened the NIH Molecular Libraries Small Molecule Repository (MLSMR) and NCGC's mechanistically annotated (MIPE) and drug repurposing (NPC) collections of compounds for lowering expression of an ATXN2-luciferase reporter in HEK-293 cells. The assay is a multiplexed cell viability assay to ensure target reduction in the absence of cytotoxicity. Secondary qHTS assays included a CMV-luciferase reporter expressed in HEK-293 cells as well as a biochemical assay using recombinant luciferase to detect inhibitors of the reporter enzyme. Compounds that inhibit ATXN2 expression but is not cytotoxic were selected for confirmatory and secondary screens.
# PROTOCOL TABLE (as described by Inglese J, Shamu CE and Guy RK. 2007)
# SEQUENCE No. (e.g., 1, 2, 3, etc.); […] (e.g., Cells, Incubation, Reagent, etc.); VALUE; DESCRIPTION.
# 2; Compounds; 23 nL; Kalypsis pintool (Wako USA) equipped with a 1536-well pin head.
# 3; Enzyme; 1 uL; recombinant firefly luciferase (prepared in 50 mM Tris HCl pH7.5, 10 mM MgCl2, 0.05% BSA, 0.01% Tween20) at final concentration of 10 nM. Wells containing buffer only were used as control (set as 100% inhibition when normalizing data).
# 4; Incubation; 10 min; room temperature.
# 5; Detection; Luminescence; Viewlux plate reader (PerkinElmer).
# NOTES (numbers refer to Sequence numbers above)
# 1. Luciferase substrate is added to 1536 well, Greiner white assay plate. Evaporation was prevented by covering assay plates with metal lids containing holes to allow gas diffusion.
# 2. Compounds were added in a dose response manner with the final concentrations of 57, 11.4, 2.28, 0.46, 0.091, 0.018, 0.0037 uM. Vehicle-only plates, with DMSO being pin-transferred to columns 5-48, were inserted uniformly at the beginning and the end of each library to monitor and record any shifts in assay performance.
# 3. Recombinant firefly luciferase (10 nM final concentration) is added to the assay plate.
# 5. End-point luminescence is then measured on the Viewlux (PerkinElmer) imager equipped with a clear emission filter using a 2 sec exposure.
# Inglese J, Shamu CE and Guy RK, Reporting data from high throughput screening of small molecule libraries, Nature Chemical Biology, 2007, 3(8): 438-441. doi.org/10.1038/nchembio0807-438.
# On the % scale 0 is the no-effect control and ±100 the full control effect; potency means the concentration at half of the fitted maximal effect.
SMILES,"activity change, negative = inhibition",Potency
Cc1ccc2ccc(C(Nc3ccccn3)c3ccccc3)c(O)c2n1 (stereo not given),-7.07%,–
Cc1nnc(SCC(N)=O)n1CC1CCCO1 (stereo not given),0.593%,–
CCCC[C@@H](CNC)NC[C@H](NCCCCC1CCCCC1)C(C)C,1.22%,–
Cc1ccc(S(=O)(=O)N(C)C)cc1NC(=O)c1cncc(Br)c1,3.55%,–
O=C(CNC(=O)c1ccccc1F)N/N=C/c1cc(Br)ccc1OC(=O)/C=C/c1ccco1,-17.1%,–
NS(=O)(=O)c1ccc(CCNc2ncnc3c2c(-c2ccccc2)cn3-c2ccc(F)cc2)cc1,-1.88%,–
CCC(=O)NNC(=S)NC(=O)c1ccc(C)cc1,-8.2%,–
Cc1nc2ccccc2n1/N=C/c1ccc([N+](=O)[O-])o1,-2.11%,–
O=S(=O)(c1ccc(F)cc1)c1snnc1-c1ccccc1,1.44%,–
Cc1cc(N/N=C/c2ccccc2[N+](=O)[O-])nc(-n2nc(C)cc2C)n1,-3.89%,–
CCN1CCS/C1=C\C=C\C1=[N+](CC)CCS1,-3.22%,–
COc1cccc(CNc2nc(NCc3ccccc3)nc3ccsc23)c1,-12.5%,–
Cc1sc2ncnc(NCC(O)c3ccc([N+](=O)[O-])cc3)c2c1C (stereo not given),-0.514%,–
CC1=NN(c2nc3ccccc3[nH]2)C(=O)C1Cc1ccccc1 (stereo not given),–,25.1 µM (active)
CC(NC1=CC(=O)c2cccnc2C1=O)C(O)c1ccccc1 (stereo not given),-12.2%,–
COc1cccc(S(=O)(=O)NCc2ccc(C(=O)Nc3cccc(Cl)c3)cc2)c1,-2.18%,–
Cc1cc2oc3ccc(NCCC4CCCN4C)cc3c(=O)c2cc1C (stereo not given),–,6.31 µM (active)
COc1ccc(CC2C(=O)NC(C)C(=O)N(C)C3Cc4ccc(cc4)Oc4cc(ccc4O)CC(C(=O)NC(C)C(=O)NC(C)C(=O)N2C)N(C)C3=O)cc1 (stereo not given),-0.0052%,–
Clc1ccc2nc(-c3ccccn3)c(Nc3ccc4c(c3)OCO4)n2c1,-0.752%,–
Cn1c(=O)c2c(nc(CN3CCN(Cc4ccccc4)CC3)n2Cc2ccc(Cl)cc2)n(C)c1=O,0.959%,–
CC(Oc1ccc(F)cc1)C(=O)Nc1nc(-c2ccccn2)cs1 (stereo not given),-4.9%,–
Cc1ccc(S(=O)(=O)Nc2ccc(O)c3cccnc23)cc1,-7.92%,–
CS(=O)(=O)Nc1cccc(NC(=O)c2cccc3c(-c4cccc(C(N)=O)c4)coc23)c1,–,14.1 µM (active)
CC(=O)Oc1ccc(C23c4ccccc4C2(OC(C)=O)c2cc(OC(C)=O)ccc23)cc1 (stereo not given),-2.35%,–
CC(=O)Nc1cccc(-c2ccnc3c2CC(C)(C(=O)Nc2ccc(Cl)c(C(F)(F)F)c2)O3)c1 (stereo not given),-1.06%,–

SMILES,"activity change, negative = inhibition",Potency
CC(=O)Oc1ccc(N(C(C)=O)S(=O)(=O)c2ccc(Cl)cc2)c2ccccc12,-17.1%,–
Fc1ccc(Nc2nnc(C(F)(F)F)s2)cc1Cl,-13.2%,–
Cc1ccc(OCCCC(=O)NNC(=O)c2ccccn2)cc1,-1.95%,–
O=C(CSc1nnc(-c2ccc(Br)cc2)o1)Nc1cccc(C(=O)O)c1,–,3.98 µM (active)
COc1cccc(NC(=S)/C(=C(\[O-])c2cc(C)n(-c3ccccc3F)c2C)[n+]2ccc(N(C)C)cc2)c1,–,15.8 µM (active)
CC(=NNc1nc2ccccc2o1)c1ncccn1,–,14.1 µM (active)
CC(=O)Oc1ccc(N(C(C)=O)S(=O)(=O)c2ccc(C)cc2C)c2ccccc12,-6.82%,–
CC1(C)Cc2ccccc2C(NNC(=O)c2ccccn2)=N1,0.45%,–
CC(=O)Nc1ccc(N(CC(O)Cn2c3ccccc3c3ccccc32)S(=O)(=O)c2ccc(C)cc2)cc1 (stereo not given),1.22%,–
CCCCOC(=O)/C=C\C(=O)NC(N)=O,1.17%,–
O=C(N/N=C/c1cc([N+](=O)[O-])ccc1O)c1c[nH]c2ccccc12,-4.35%,–
C=CCc1cccc(/C=N/NC(=O)CCC(=O)Nc2ccc(F)cc2)c1O,2.3%,–
O=C(Nc1nc(-c2ccccn2)cs1)Nc1ccc(F)cc1F,–,25.1 µM (active)
C(=N\Nc1ccc2nncn2n1)/c1ccccn1,-5.45%,–
Cc1cc(C(=O)N/N=C/c2ccc([N+](=O)[O-])s2)n[nH]1,-6.06%,–
COc1ccc(NC(=O)c2cc(-c3cc(Cl)ccc3OC)n[nH]2)cc1OC,-15.7%,–
C=CCc1cccc(/C=N/NC(=O)C[n+]2ccccc2)c1O,49.8%,–
N=c1n(CCN2CCCCC2)c2ccccc2n1CC(O)c1ccc(Cl)c(Cl)c1 (stereo not given),1.6%,–
Cc1nc2c(OCc3ccc(C(F)(F)F)cc3)cccn2c1N(C)C(=O)CCC1CCCC1,-4.05%,–
COc1ccc(C(NC(=O)c2cccnc2)c2cc(Cl)c3cccnc3c2O)cc1OC (stereo not given),-10.1%,–
O=C(Nc1cccc(Br)c1)c1cccc(OC(=S)N2CCOCC2)c1,-13.5%,–
O=C(CCCN1C(=O)/C(=C/c2ccccc2Cl)SC1=S)NNC(=O)c1ccc(Cl)cc1Cl,4.34%,–
C/C(=C\C(=O)c1ccc(Br)cc1)NNC(=O)c1ccc(O)cc1,2.14%,–
COc1cc(OC)cc(-c2cc3nc(C)c(CCC(=O)O)c(C)n3n2)c1,–,12.6 µM (active)
S=C(NCc1cccnc1)Nc1ccc(Oc2ccc(Cl)cc2)cc1,-0.796%,–

SMILES,"activity change, negative = inhibition",Potency
Cc1cc(C(=O)N/N=C/c2c(CO)cnc(C)c2O)c2ccccc2n1,-2.35%,–
CCC1=C(CC2NCCc3ccccc32)CC2c3cc(OC)c(OC)cc3CCN2C1 (stereo not given),-1.08%,–
CC1(C)C(C=C(Cl)Cl)C1C(=O)Nc1ccc([N+](=O)[O-])cc1 (stereo not given),-1%,–
CC1(C)Cc2ccccc2C2=NNC(=O)C2=N1,-3.52%,–
O=C(Nc1ccccc1C(=O)Nc1nnc(C(F)(F)F)s1)c1ccccc1Cl,–,22.4 µM (active)
COc1ccc(Cc2[nH]n3c(=O)cc(C(C)C)nc3c2-c2ccccc2)cc1,-12.5%,–
CCCC(NCC(O)COc1ccc(-c2ccccc2)cc1)c1ccccc1 (stereo not given),-3.86%,–
O=C(c1c(F)cccc1F)N1CCCC(c2nc(-c3ccc(Cl)cc3)no2)C1 (stereo not given),-10.2%,–
O=C(CNC(=O)c1ccccc1Br)N/N=C/c1ccccc1O,-5.02%,–
CCn1c(C)cc(C(=O)COC(=O)c2ccccc2[N+](=O)[O-])c1C,–,0.0178 µM (active)
COC(=O)c1c(NC(=O)c2ccc([N+](=O)[O-])o2)sc2c1CCN(C(C)C)C2,0.611%,–
O=C(NCc1ccccc1Cl)C1CCCN(C(=O)Nc2ccc(F)cc2)C1 (stereo not given),-2.7%,–
O=C(Nc1nonc1-c1ccc(Cl)cc1)c1ccccc1,1.38%,–
CC(OC(=O)c1cc(Br)ccc1O)C(=O)Nc1ccc(S(=O)(=O)N2CCCC2)cc1 (stereo not given),-2.03%,–
COc1cc2nc(N(C)C)nc(N)c2cc1OC,-5.16%,–
COC(=O)c1sc(NC(=O)c2ccc(OC)cc2OC)nc1C,–,0.1 µM (active)
Cn1ncc2c(N3CCN(c4ccc(Cl)c(Cl)c4)CC3)ncnc21,-0.373%,–
CCOC(=O)c1c(C)nn(-c2ccc(NC(=O)c3cccs3)cc2)c1C,-9.56%,–
CC(C)[C@H](NC(=O)c1ccc(C(C)(C)C)cc1)C(=O)N1CCN(Cc2ccc3c(c2)OCO3)CC1,-0.972%,–
Cn1c(CO)cnc1SCC(=O)c1ccc(Br)cc1,-8.93%,–
Cc1cc([N+](=O)[O-])nn1Cc1ccc(C(=O)N/N=C/c2ccc(O)cc2O)cc1,6.39%,–
CCCC(=O)N1CCCC(c2cc(C(=O)Nc3ccccc3)no2)C1 (stereo not given),–,1.41 µM (active)
N#Cc1nc(Cc2cccc3ccccc23)oc1NCc1ccc(F)cc1,-1.45%,–
Cc1cccc(C(=O)N/N=C2\CS(=O)(=O)N(C)c3ccsc32)c1,-9.38%,–
NC(Cc1ccccc1)c1csc(Nc2ccc(C(F)(F)F)cn2)n1 (stereo not given),1.9%,–

SMILES,"activity change, negative = inhibition",Potency
CC1C(=O)C(C)C(c2cc(Br)ccc2O)NC1c1cc(Br)ccc1O (stereo not given),-3.17%,–
O=C(CN1C(=O)c2ccccc2S1(=O)=O)c1ccc(Cl)cc1Cl,–,0.562 µM (active)
NC(c1csc(NC(=O)c2cccc(OC(F)(F)F)c2)n1)c1ccccc1Cl (stereo not given),-0.688%,–
O=C(NC1=CC(=O)c2ccccc2C1=O)c1ccccc1,–,12.6 µM (active)
CCOc1ccc(-n2c(-c3ccccc3)c[n+]3c2CCCCC3)cc1,-2.5%,–
Cc1nc2ccccc2c(=O)n1/N=C/c1cc(Br)ccc1O,-6.67%,–
COc1ccc(C(=O)NNC(=S)NC(=O)c2ccccc2)cc1,-14.8%,–
O=C(Nc1ccc(N2CCN(C(=O)c3cccs3)CC2)c(Cl)c1)c1cccnc1,-0.903%,–
Cc1cc(O)c(C)c(O)c1/C=N/NC(=O)c1cccnc1,-2.83%,–
CCCCOc1ccc(C(=O)NNC(=S)NC(=O)CC)cc1,-3.45%,–
COc1ccc(CNC(=O)Nc2nc(C(N)Cc3ccc(Cl)cc3)cs2)cc1 (stereo not given),-1.52%,–
COCCCNCCCOc1ccc(Cl)cc1C(C)(C)C,1.71%,–
CCn1cc(Cl)c(C(=O)N2N=C(c3ccc4ccccc4c3)CC2c2ccccc2O)n1 (stereo not given),-3.47%,–
CCCCn1c(=N)n(CCOc2ccc(C)cc2)c2ccccc21,2.78%,–
O=C1c2cccc3cc([N+](=O)[O-])cc(c23)C(=O)N1CCN1CCCC1,1.39%,–
O=C(NCc1ccccc1)c1ccc(C(=O)N(C2CCCCC2)C2CCCCC2)cc1,0.27%,–
O=[N+]([O-])c1c(Nc2ccccn2)cc(Cl)c2nonc12,-10.4%,–
CC1(C(=O)NCc2ccccc2Br)CCN1C(=O)Cc1ccc(-c2ccccc2)cc1 (stereo not given),-4.03%,–
Cc1nc2c(OCc3ccc(C#N)cc3)cccn2c1N(C)Cc1cccs1,0.28%,–
CN(c1ccccc1)S(=O)(=O)c1cccc(NC(=O)c2cc(=O)c3ccccc3o2)c1,-0.345%,–
CC(=O)Nc1ccc(CNc2nc(NC(C)C)nc3cc(-c4ccccc4)sc23)cc1,–,14.1 µM (active)
CN1CCCC1CCOC(C)(c1ccccc1)c1ccc(Cl)cc1 (stereo not given),4.05%,–
COc1ccccc1NC(=O)CSc1n[nH]c(-c2ccccn2)n1,-9.45%,–
COc1ccccc1Cc1c(-c2ccco2)nc2c(C)cc(Br)cn12,–,15.8 µM (active)
CCc1ccc(NC(=O)COc2ccc(/C=C(/C#N)c3nc4ccccc4[nH]3)cc2OC)cc1,2.59%,–
